From PubChem BioAssay
The source made the active and inactive calls.

Experiments:
[1] = target: Albumin (Bos taurus) (UniProt P02769); test: compounds binding labelled BSA control protein – biochemical, small-molecule microarray, Alexa647 label, 635/667 nm fluorescence, artefact control for SMM control protein annotation, profiling panel (AID 1118); conditions: BSA-A647 binding, fluorescence 635 nm, higher = more signal;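 note: score merges 667 nm emission intensity and signal-to-noise per printed compound spot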
Albumin (Bos taurus), sequence (P02769 whole entry, looked up): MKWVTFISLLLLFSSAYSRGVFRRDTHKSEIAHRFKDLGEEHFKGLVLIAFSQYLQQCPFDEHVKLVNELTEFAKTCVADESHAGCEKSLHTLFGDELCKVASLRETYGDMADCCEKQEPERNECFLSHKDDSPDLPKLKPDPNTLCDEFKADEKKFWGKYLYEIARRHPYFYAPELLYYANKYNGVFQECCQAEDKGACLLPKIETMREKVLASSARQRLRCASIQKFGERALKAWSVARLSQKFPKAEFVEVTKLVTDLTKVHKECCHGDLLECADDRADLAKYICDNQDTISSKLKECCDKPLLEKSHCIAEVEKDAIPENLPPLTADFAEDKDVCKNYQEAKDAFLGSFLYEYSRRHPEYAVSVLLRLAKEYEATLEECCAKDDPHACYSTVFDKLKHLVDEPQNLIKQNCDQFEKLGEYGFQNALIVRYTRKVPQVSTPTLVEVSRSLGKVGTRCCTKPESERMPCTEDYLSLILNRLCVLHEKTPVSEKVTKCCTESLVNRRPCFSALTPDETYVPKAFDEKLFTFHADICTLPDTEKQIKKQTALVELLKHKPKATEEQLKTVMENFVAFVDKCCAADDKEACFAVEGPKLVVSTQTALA

[2] = probe aXIP binding to arrayed compounds – biochemical, NeuroSMM set, 635/667 nm fluorescence, primary screen (AID 1119); conditions: small-molecule microarray, higher = more signal, called active from +8 up or from −8 down;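 note: probe is the protein aXip251-270 applied at 1 µg/mL to compound-printed slides; binding of probe to printed compounds measured as 667 nm fluorescence plus signal to noise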
[3] = probe aNOTCH3 binding on compound microarray – biochemical, small-molecule microarray, 635/667 nm fluorescence, primary screen (AID 1120); conditions: higher = more signal;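 note: probe is a biotin-tagged antibody raised against NOTCH3 rather than NOTCH3 protein; score merges spot fluorescence near 667 nm with spot signal to noise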
[4] = probe aNOTCH2 binding on compound microarray – biochemical, small-molecule microarray, 635/667 nm fluorescence, primary screen (AID 1121); conditions: higher = more signal;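 note: score merges feature fluorescence read at 667 nm with its signal to noise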
[5] = target: Carbonic anhydrase 2 (Homo sapiens) (UniProt P00918); test: compounds binding carbonic anhydrase 2 – biochemical, small-molecule microarray, Alexa647-labelled CAII, profiling panel (AID 1122); conditions: CAII-A647 binding fluorescence, higher = more signal
[6] = COS7 lysate on small-molecule microarray, probe aHis, 635 nm (AID 1123); conditions: COS7 cell lysate, fluorescence, higher = more signal;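 note: z-score combines 667nm fluorescence intensity with signal-to-noise per printed compound spot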
[7] = probe aLAP1 signal on lysate-treated microarray – cell lysate, small-molecule microarray, COS7 lysate, primary screen (AID 1124); conditions: probe aLAP1, fluorescence, higher = more signal;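 note: lysate comes from COS7 cells expressing LAP1 and is applied at 0.3 µg/mL; score merges spot fluorescence near 667 nm with signal-to-noise over triplicate slides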
[8] = test system: Sam68 (KHDRBS1); test: compounds binding KHDRBS1 protein – biochemical, small-molecule microarray, 635 nm fluorescence, primary screen (AID 1125); conditions: higher = more signal;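 note: score merges 667 nm channel intensity with signal to noise over triplicate slides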
[9] = test system: Chordin-like protein 2 (CHRDL2); test: compounds binding chordin-like 2 – biochemical, small-molecule microarray, 635 nm fluorescence, primary screen (AID 1126); conditions: fluorescence 635 nm, higher = more signal;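 note: printed compound slides probed with Chrdl2 protein at 4 µg/mL for 1 h at 4 C; score merges 667 nm emission intensity with signal to noise over three replicate slides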
[10] = target: Concanavalin-A (Canavalia ensiformis) (UniProt P02866); test: compounds binding concanavalin A lectin – biochemical, small-molecule microarray, Alexa647 label, 635 nm, artefact control for SMM control protein annotation, primary screen (AID 1127); conditions: ConA-A647 binding fluorescence, higher = more signal;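 note: z combines 667 nm emission intensity with signal-to-noise across three replicate slides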
Concanavalin-A (Canavalia ensiformis), sequence (P02866 whole entry, looked up): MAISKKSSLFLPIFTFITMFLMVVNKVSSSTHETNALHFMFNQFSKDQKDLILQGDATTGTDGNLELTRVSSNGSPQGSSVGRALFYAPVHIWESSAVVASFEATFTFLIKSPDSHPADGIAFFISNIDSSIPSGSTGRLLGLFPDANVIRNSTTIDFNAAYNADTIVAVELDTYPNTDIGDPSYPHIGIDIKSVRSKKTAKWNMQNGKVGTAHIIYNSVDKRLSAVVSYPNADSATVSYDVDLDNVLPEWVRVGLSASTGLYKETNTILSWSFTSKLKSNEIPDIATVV

[11] = compounds binding Alexa647 anti-His antibody – biochemical, small-molecule microarray, 635 nm fluorescence, artefact control for SMM control protein annotation, primary screen (AID 1128); conditions: higher = more signal;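 note: score merges feature fluorescence with signal-to-noise for each printed compound spot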
[12] = test system: Human papillomavirus type 1a E7 protein (residues 1-88); test: HPV1a E7 small-molecule binders, primary screen, biochemical, small-molecule microarray, residues 1-88, 635 nm (AID 1129); conditions: small-molecule microarray binding, fluorescence 635 nm; higher = more signal
[13] = target: Focal adhesion kinase 1 (Homo sapiens) (UniProt Q05397); test: PTK2 protein binding on printed compound slides – biochemical, small-molecule microarray, 635/667 nm fluorescence, BSA, DTT, primary screen (AID 1130); conditions: 635 nm fluorescence, higher = more signal;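 note: composite of spot emission at 667 nm and signal to noise over triplicate slides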
Focal adhesion kinase 1 (Homo sapiens), sequence (Q05397 whole entry, looked up): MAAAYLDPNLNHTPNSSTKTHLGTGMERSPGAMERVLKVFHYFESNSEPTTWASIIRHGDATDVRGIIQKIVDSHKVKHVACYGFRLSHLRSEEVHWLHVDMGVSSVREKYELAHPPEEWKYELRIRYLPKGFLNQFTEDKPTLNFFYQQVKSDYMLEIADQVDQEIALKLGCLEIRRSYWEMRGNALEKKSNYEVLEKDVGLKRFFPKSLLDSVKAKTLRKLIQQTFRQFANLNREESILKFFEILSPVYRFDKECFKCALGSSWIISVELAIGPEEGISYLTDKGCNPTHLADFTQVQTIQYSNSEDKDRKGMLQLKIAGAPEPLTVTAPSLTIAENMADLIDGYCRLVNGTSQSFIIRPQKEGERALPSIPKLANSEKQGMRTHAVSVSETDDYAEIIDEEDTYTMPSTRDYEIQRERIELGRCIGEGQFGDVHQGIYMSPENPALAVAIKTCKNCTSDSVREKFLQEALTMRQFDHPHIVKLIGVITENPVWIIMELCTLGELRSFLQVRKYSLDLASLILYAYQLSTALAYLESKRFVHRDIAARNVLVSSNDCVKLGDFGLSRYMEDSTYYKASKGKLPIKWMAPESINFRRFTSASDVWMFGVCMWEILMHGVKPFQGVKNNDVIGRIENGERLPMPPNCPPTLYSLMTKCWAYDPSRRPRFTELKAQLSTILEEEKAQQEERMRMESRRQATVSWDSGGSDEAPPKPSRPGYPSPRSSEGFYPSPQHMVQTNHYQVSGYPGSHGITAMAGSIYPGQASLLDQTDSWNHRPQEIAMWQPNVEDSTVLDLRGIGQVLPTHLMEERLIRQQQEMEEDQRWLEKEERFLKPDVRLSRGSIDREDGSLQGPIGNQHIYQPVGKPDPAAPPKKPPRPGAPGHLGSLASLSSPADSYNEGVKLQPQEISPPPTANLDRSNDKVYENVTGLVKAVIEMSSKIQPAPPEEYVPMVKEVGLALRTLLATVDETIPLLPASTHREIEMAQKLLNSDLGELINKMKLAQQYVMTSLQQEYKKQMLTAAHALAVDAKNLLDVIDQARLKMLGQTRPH

[14] = test system: Fibrinogen (Alexa647-labelled); test: Alexa647-fibrinogen binding to printed small molecules – biochemical, small-molecule microarray, 635/667 nm fluorescence, artefact control for SMM control-protein annotation, profiling panel (AID 1131); conditions: fibrinogen-A647 binding fluorescence, higher = more signal;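 note: z-score merges 667 nm fluorescence with per-spot signal-to-noise over triplicate slides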
[15] = target: Follistatin (Homo sapiens) (UniProt P19883); test: FST protein binding to printed compounds – biochemical, small-molecule microarray, 635/667 nm fluorescence, primary screen (AID 1132); conditions: 635 nm fluorescence, higher = more signal
Follistatin (Homo sapiens), sequence (P19883 whole entry, looked up): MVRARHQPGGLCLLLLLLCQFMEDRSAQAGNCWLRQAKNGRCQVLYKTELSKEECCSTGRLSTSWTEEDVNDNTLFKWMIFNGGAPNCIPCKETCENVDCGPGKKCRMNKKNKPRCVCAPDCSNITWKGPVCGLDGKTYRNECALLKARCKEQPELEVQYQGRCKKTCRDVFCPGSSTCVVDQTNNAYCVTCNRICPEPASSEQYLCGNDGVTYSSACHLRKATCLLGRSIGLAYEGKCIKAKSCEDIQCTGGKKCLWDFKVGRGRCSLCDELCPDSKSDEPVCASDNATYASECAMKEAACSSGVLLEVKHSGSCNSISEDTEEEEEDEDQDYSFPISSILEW

[16] = target: Fibroblast growth factor 2 (Homo sapiens) (UniProt P09038); test: basic fibroblast growth factor binding to printed compounds – biochemical, small-molecule microarray, 635/667 nm fluorescence, primary screen (AID 1133); conditions: FGF2, fluorescence 635/667, higher = more signal
Fibroblast growth factor 2 (Homo sapiens), sequence (P09038 whole entry, looked up): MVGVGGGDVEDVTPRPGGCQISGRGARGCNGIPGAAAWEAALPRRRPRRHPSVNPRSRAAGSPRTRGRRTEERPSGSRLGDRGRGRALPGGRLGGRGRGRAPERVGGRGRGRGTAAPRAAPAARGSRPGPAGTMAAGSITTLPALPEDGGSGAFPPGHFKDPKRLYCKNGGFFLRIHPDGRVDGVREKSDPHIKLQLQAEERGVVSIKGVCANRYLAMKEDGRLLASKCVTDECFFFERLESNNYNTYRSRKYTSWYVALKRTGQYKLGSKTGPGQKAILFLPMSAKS

[17] = JC-1 mitochondrial potential readout, lung cancer cells – cell-based, A549, JC-1 fluorescence, basal, 24 h, 100 nL, profiling panel (AID 1138); conditions: higher = more signal;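 note: A549 lung adenocarcinoma cells under basal conditions with no added stimulus; test concentration not given here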
[18] = test system: Lefty1; test: Lefty1 protein binding to printed compounds – biochemical, small-molecule microarray, 635/667 nm fluorescence, primary screen (AID 1139); conditions: fluorescence 635/667, higher = more signal
[19] = test system: wheat germ agglutinin (Triticum aestivum), Alexa647-labelled; test: Alexa647-WGA lectin binding to printed small molecules – biochemical, small-molecule microarray, 635/667 nm fluorescence, artefact control for SMM control-protein annotation, profiling panel (AID 1140); conditions: WGA-A647 binding, 635 nm fluorescence, higher = more signal;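 note: score merges 667 nm feature emission with signal to noise over triplicate slides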
[20] = target: Luciferin 4-monooxygenase (Photinus pyralis) (UniProt P08659); test: inhibition of purified Photinus pyralis luciferase – biochemical, luminescence, purified enzyme, 2006 set, primary screen (AID 1141); conditions: purified firefly luciferase, SteadyGlo luminescence, 30 min; higher = more signal, called active from +8 up or from −8 down;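 note: cell-free assay with purified firefly luciferase at 100 ng per well in PBS; test concentration not given here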
Luciferin 4-monooxygenase (Photinus pyralis), sequence (P08659 whole entry, looked up): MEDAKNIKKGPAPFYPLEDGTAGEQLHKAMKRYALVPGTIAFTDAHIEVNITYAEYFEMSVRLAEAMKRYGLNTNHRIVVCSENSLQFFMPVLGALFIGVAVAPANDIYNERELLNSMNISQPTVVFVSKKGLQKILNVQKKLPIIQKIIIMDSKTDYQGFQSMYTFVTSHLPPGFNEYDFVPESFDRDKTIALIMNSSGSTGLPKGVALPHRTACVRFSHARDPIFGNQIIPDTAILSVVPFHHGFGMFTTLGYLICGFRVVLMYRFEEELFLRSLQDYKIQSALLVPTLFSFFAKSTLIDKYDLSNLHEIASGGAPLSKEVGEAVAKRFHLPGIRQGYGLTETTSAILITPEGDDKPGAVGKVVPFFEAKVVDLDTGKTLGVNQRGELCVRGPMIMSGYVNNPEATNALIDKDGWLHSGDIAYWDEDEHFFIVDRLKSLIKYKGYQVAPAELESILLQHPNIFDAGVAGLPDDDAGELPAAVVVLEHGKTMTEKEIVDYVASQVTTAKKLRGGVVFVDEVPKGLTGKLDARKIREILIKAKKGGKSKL

| Structure (SMILES) | composite z-score [1] | composite Z-score [2] | composite z-score [3] | composite z-score [4] | composite z-score [5] | composite z-score [6] | composite z-score [7] | composite z-score [8] | composite z-score [9] | composite z-score [10] | composite z-score [11] | composite z-score [12] | composite z-score [13] | composite z-score [14] | composite z-score [15] | composite z-score [16] | z-score [17] | composite z-score [18] | composite z-score [19] | z-score [20] |
| --- | --- | --- | --- | --- | --- | --- | --- | --- | --- | --- | --- | --- | --- | --- | --- | --- | --- | --- | --- | --- |
| CCOC(=O)C[C@H]1[C@H](OC(=O)c2ccc(-c3ccccc3)cc2)[C@@H](NC(=O)CC(C)C)c2cc(OCCCO)ccc2N1C(=O)Cc1ccc(OC)cc1 | 0.593 | -0.244 (inactive) | 0.0582 | 0.0426 | -0.0667 | 0.179 | 0.39 | 0.309 | -0.213 | -0.286 | -0.283 | 0.686 | 0.0381 | 0.54 | -0.195 | 0.0007 | 0.598 | -0.276 | 0.535 | 0.491 (inactive) |
| CCOC(=O)C[C@H]1[C@H](OC(=O)c2ccc(-c3ccccc3)cc2)[C@@H](NC(=O)c2ccc3ccccc3c2)c2cc(OCCCO)ccc2N1C(=O)c1ccccc1 | 0.571 | 1.03 (inactive) | 0.0351 | -0.132 | 0.119 | 0.916 | 0.14 | 1.16 | -0.126 | 0.353 | 0.137 | 1.05 | 0.19 | 0.118 | 0.0533 | 0.831 | 0.257 | 0.669 | 0.3 | 0.61 (inactive) |
| CC(=O)c1ccc(C(O)C2C=CC3C(=O)N(C)C(=O)C3N2NC(=O)OC(C)(C)C)cc1 (stereo not given) | 1 | -0.331 (inactive) | 0.103 | 0.119 | 0.885 | 2.61 | 0.366 | 1.29 | -0.971 | 1.17 | 0.777 | 1.23 | 1.54 | 1.05 | 0.046 | 0.14 | -0.082 | 0.337 | 1.34 | -0.068 (inactive) |
| CCCCC(=C=CC[C@H](O)c1ccc(OCCO)cc1)C[C@H](O)c1ccccn1 | -0.273 | 0.611 (inactive) | 0.102 | -0.0614 | 0.562 | 1.04 | 0.967 | 1.18 | 0.0162 | 0.544 | 1.67 | 1.13 | 0.26 | 0.963 | 1.27 | 1.54 | 1.27 | 0.885 | 0.266 | -2.27 (inactive) |
| O=C1OCCC=C[C@H]2OC34C=CCN(CCN5CCOCC5)C(=O)[C@H]3N(CCCO)C(=O)[C@@H]4C12 (stereo not given in full) | -0.444 | 1.11 (inactive) | -0.155 | -0.171 | 0.0003 | 1.2 | -0.0411 | -0.119 | -0.794 | -0.112 | 0.0466 | -1.11 | -0.251 | -0.0881 | -0.0312 | -1.26 | -0.962 | -0.0933 | -0.458 | -0.552 (inactive) |
| C=C(C(=O)CC[C@@H](OC(C)=O)c1cccc(OCCO)c1)C(C)C | 0.371 | 0.566 (inactive) | -0.0311 | -0.148 | 0.862 | 1.82 | 0.0326 | 0.813 | -0.298 | 0.691 | 0.83 | 0.54 | 0.217 | -0.281 | 0.549 | -0.531 | -0.106 | 0.889 | 0.449 | -1.08 (inactive) |
